Data taken from PubChem BioAssay AID504773 (Broad Institute, 2011).
Potency and affinity values are given separately. Active and inactive are the calls of the source.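 The calls were made as follows: active = polarization signal falls with dose and the fitted half-maximal concentration is at or below ten times the sample's top valid dose; inconclusive = flat curve at 30 to 70% inhibition, or poor fit; inactive = signal rises, flat within 30%, or potency beyond limit.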

Biological target: Golgi-associated PDZ and coiled-coil motif-containing protein (Homo sapiens) (UniProt Q9HD26)
Experiment: potency against CAL PDZ-peptide interaction – biochemical, fluorescence polarization, Cerulean-tagged CAL PDZ, cherry-picks, dose response (AID 504773)
Conditions: CAL PDZ-peptide binding, 1 h; series mostly up to 50 µM

outcome, inactive:
CC1CCC(NC(=O)C2CCN(c3cnccn3)CC2)CC1 (configuration not stated)
C=CCNC(=O)CC1Nc2c3ccccc3nc(=S)n2C1=O (configuration not stated)
COc1ccccc1Oc1coc2cc(OC(=O)N3CCOCC3)ccc2c1=O
O=C(c1cccs1)N1CCN(C(=O)N2CCOCC2)CC1
FC(F)(F)Oc1ccc(NC(=S)NCCCN2CCOCC2)cc1
CCCCOc1ccc(C(=O)N2CCNC(=O)C2CC(=O)OC(C)C)cc1 (configuration not stated)
COc1ccccc1NC(=O)N(c1c(N)n(Cc2ccccc2)c(=O)[nH]c1=O)C1CCCC1
O=C(c1cccc(Oc2c(Cl)cccc2[N+](=O)[O-])c1)N1CCOCC1
O=C(C=Cc1ccccc1)c1cc(Br)ccc1O
CC1CCC(NS(=O)(=O)c2ccc3c(c2)n(C)c(=O)c(=O)n3C)CC1 (configuration not stated)
CN(C)S(=O)(=O)c1ccc(Cl)c(NC(=O)CSc2nnnn2-c2ccc(O)cc2)c1
Cc1cc(=O)n2c3ccccc3n(CC(O)CN3CCN(CCO)CC3)c2c1C#N (configuration not stated)
O=C(Cc1ccccc1)NN=C1CCCC1
CS(=O)(=O)c1ccc2nc(NC(=O)CN3C(=O)C4CC=CCC4C3=O)sc2c1 (configuration not stated)
Cc1cccc(Nc2nc(-c3ccc(F)cc3)cs2)n1
CC1=NN(C(N)=S)C(=O)C1N=Nc1ccc(Cl)cc1 (configuration not stated)
O=C(c1cc(Br)ccc1Cl)N1CCN(c2ccccn2)CC1
O=C(CCc1nc(-c2ccc(Cl)cc2)no1)NC1CCCCC1
COc1ccc(/C=C/C(=O)Nc2ccc3nc4n(c(=O)c3c2)CCCC4)cc1OC
O=C(CN1CC[n+]2c(-c3cccs3)csc21)c1ccc(-c2ccccc2)cc1
CCOc1c(Cl)cc(CNc2nnnn2C)cc1OC
O=C1CSC(=Nc2ccccc2Cl)N1
Cc1ccc(-c2nnn(CC(=O)N(CCN3CCOCC3)C(C(=O)NC(C)(C)C)c3ccc(C)o3)n2)cc1 (configuration not stated)
NC(=O)C1CCN(c2ncccc2[N+](=O)[O-])CC1
CCC(=O)c1cn(CC(=O)Nc2cccc(C)c2C)c2ccccc12
CCN(CC)S(=O)(=O)c1ccc(/C=C/C(=O)OCC(=O)N(C)C)cc1
COC(=O)CN1C(=O)N/C(=C/c2cc(Cl)c(OC)c(OC)c2)C1=O
Cc1cccc(C(=O)Nc2nnc(COc3ccccc3)s2)c1
CCOC(=O)c1c(CN2CCOCC2)oc2ccc(OC(C)=O)cc12
C=CCOc1ccc2ccccc2c1CNn1cn[nH]c1=S
CC(C)OCCCNC(=O)C1CC(=O)N(CCc2ccc(F)cc2)C1 (configuration not stated)
COCCN(Cc1nc(C(c2ccccc2)c2ccccc2)no1)C(C)C
CC(NS(=O)(=O)c1ccc(Cl)c(Cl)c1)C(=O)OCC(=O)Nc1ccc2c(c1)OCO2 (configuration not stated)
CCCc1cc2c(cc1NC(=O)c1ccco1)OCO2
CC1CCN(c2nc3c(c(=O)n(C)c(=O)n3C)n2CCSc2nc3ccccc3s2)CC1
O=C(O)c1ccc(Oc2cc(Oc3ccc(C(=O)O)cc3)cc([N+](=O)[O-])c2)cc1
O=[N+]([O-])c1ccc(N/N=C/c2cccnc2)cc1
